Data: the supplement of paper PMC4466140

What was measured:
Assay in all cases: SPOT peptide array binding signal intensity (averaged, normalized) (arbitrary units (background-subtracted, floor 0; scale differs between SH3 domains)); higher = stronger binding of the SH3 domain to the peptide
AgAbp1 = biological target: AgAbp1
In short: (§1)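 The binding signal is the normalized, background-subtracted spot intensity averaged over replicates; its arbitrary units differ between domains. It was obtained by incubating 10 μg/ml GST-fused SH3 domains from four yeast species overnight at 4°C in TBS-based blocking buffer on cellulose membranes with synthetic 15-mer peptides, cysteines replaced by serines, then detecting with anti-GST antibody, HRP anti-mouse secondary and luminol.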

AgBbc1 = biological target: AgBbc1
In short: as §1

AgBem1-D1 = biological target: AgBem1-D1
In short: as §1

AgBzz1-D1 = biological target: AgBzz1-D1
In short: as §1

AgBzz1-D2 = biological target: AgBzz1-D2
In short: as §1

AgCyk3 = biological target: AgCyk3
In short: as §1

AgFus1 = biological target: AgFus1
In short: as §1

AgHof1 = biological target: AgHof1
In short: as §1

AgHse1 = biological target: AgHse1
In short: as §1

AgLsb1 = biological target: AgLsb1
In short: as §1

AgLsb4 = biological target: AgLsb4
In short: as §1

AgMyo5 = biological target: AgMyo5
In short: as §1

AgNbp2 = biological target: AgNbp2
In short: as §1

AgRvs167 = biological target: AgRvs167
In short: as §1

AgSho1 = biological target: AgSho1
In short: as §1

AgSla1-D1-D2 = biological target: AgSla1-D1-D2
In short: as §1

AgSla1-D3 = biological target: AgSla1-D3
In short: as §1

CaAbp1-D1 = biological target: CaAbp1-D1
In short: as §1

CaAbp1-D2 = biological target: CaAbp1-D2
In short: as §1

CaBbc1 = biological target: CaBbc1
In short: as §1

CaBem1-D1 = biological target: CaBem1-D1
In short: as §1

CaBzz1-D1 = biological target: CaBzz1-D1
In short: as §1

CaBzz1-D2 = biological target: CaBzz1-D2
In short: as §1

CaCyk3 = biological target: CaCyk3
In short: as §1

CaFus1 = biological target: CaFus1
In short: as §1

CaHof1 = biological target: CaHof1
In short: as §1

CaHse1 = biological target: CaHse1
In short: as §1

CaLsb1 = biological target: CaLsb1
In short: as §1

CaLsb4 = biological target: CaLsb4
In short: as §1

CaMyo5 = biological target: CaMyo5
In short: as §1

CaNbp2 = biological target: CaNbp2
In short: as §1

CaRvs167 = biological target: CaRvs167
In short: as §1

CaRvs167-3 = biological target: CaRvs167-3
In short: as §1

CaSho1 = biological target: CaSho1
In short: as §1

CaSla1-D1-D2 = biological target: CaSla1-D1-D2
In short: as §1

CaSla1-D3 = biological target: CaSla1-D3
In short: as §1

ScAbp1 = biological target: ScAbp1
In short: as §1

ScBbc1 = biological target: ScBbc1
In short: as §1

ScBem1-D1 = biological target: ScBem1-D1
In short: as §1

ScBzz1-D1 = biological target: ScBzz1-D1
In short: as §1

ScBzz1-D2 = biological target: ScBzz1-D2
In short: as §1

ScCyk3 = biological target: ScCyk3
In short: as §1

ScFus1 = biological target: ScFus1
In short: as §1

ScHof1 = biological target: ScHof1
In short: as §1

ScHse1 = biological target: ScHse1
In short: as §1

ScLsb1 = biological target: ScLsb1
In short: as §1

ScLsb2 = biological target: ScLsb2
In short: as §1

ScLsb3 = biological target: ScLsb3
In short: as §1

ScLsb4 = biological target: ScLsb4
In short: as §1

ScMyo3 = biological target: ScMyo3
In short: as §1

ScMyo5 = biological target: ScMyo5
In short: as §1

ScNbp2 = biological target: ScNbp2
In short: as §1

ScPex13 = biological target: ScPex13
In short: as §1

ScRvs167 = biological target: ScRvs167
In short: as §1

ScSho1 = biological target: ScSho1
In short: as §1

ScSla1-D1-D2 = biological target: ScSla1-D1-D2
In short: as §1

ScSla1-D3 = biological target: ScSla1-D3
In short: as §1

SpAbp1-D1 = biological target: SpAbp1-D1
In short: as §1

SpBbc1 = biological target: SpBbc1
In short: as §1

SpBzz1-D1 = biological target: SpBzz1-D1
In short: as §1

SpBzz1-D2 = biological target: SpBzz1-D2
In short: as §1

SpCyk3 = biological target: SpCyk3
In short: as §1

SpHof1 = biological target: SpHof1
In short: as §1

SpHof1-2 = biological target: SpHof1-2
In short: as §1

SpHof1-3 = biological target: SpHof1-3
In short: as §1

SpHse1 = biological target: SpHse1
In short: as §1

SpLsb1 = biological target: SpLsb1
In short: as §1

SpLsb4 = biological target: SpLsb4
In short: as §1

SpMyo1 = biological target: SpMyo1
In short: as §1

SpNbp2 = biological target: SpNbp2
In short: as §1

SpPex13 = biological target: SpPex13
In short: as §1

SpRvs167 = biological target: SpRvs167
In short: as §1

SpSla1-D1-D2 = biological target: SpSla1-D1-D2
In short: as §1

SpSla1-D3 = biological target: SpSla1-D3
In short: as §1

## WTQRRGPLVVYAEDN
AgAbp1
  SPOT peptide array binding signal intensity: ≤ 0
AgBbc1
  SPOT peptide array binding signal intensity: 7
AgBem1-D1
  SPOT peptide array binding signal intensity: 102
AgBzz1-D1
  SPOT peptide array binding signal intensity: 11
AgBzz1-D2
  SPOT peptide array binding signal intensity: 22.5
AgCyk3
  SPOT peptide array binding signal intensity: 0.5
AgFus1
  SPOT peptide array binding signal intensity: 35.5
AgHof1
  SPOT peptide array binding signal intensity: 15.5
AgHse1
  SPOT peptide array binding signal intensity: 20.5
AgLsb1
  SPOT peptide array binding signal intensity: 4
AgLsb4
  SPOT peptide array binding signal intensity: 17.5
AgMyo5
  SPOT peptide array binding signal intensity: 3
AgNbp2
  SPOT peptide array binding signal intensity: ≤ 0
AgRvs167
  SPOT peptide array binding signal intensity: 1.17
AgSho1
  SPOT peptide array binding signal intensity: 4
AgSla1-D1-D2
  SPOT peptide array binding signal intensity: 20
AgSla1-D3
  SPOT peptide array binding signal intensity: 2
CaAbp1-D1
  SPOT peptide array binding signal intensity: ≤ 0
CaAbp1-D2
  SPOT peptide array binding signal intensity: ≤ 0
CaBbc1
  SPOT peptide array binding signal intensity: 27.2
CaBem1-D1
  SPOT peptide array binding signal intensity: 3
CaBzz1-D1
  SPOT peptide array binding signal intensity: 286
CaBzz1-D2
  SPOT peptide array binding signal intensity: 142
CaCyk3
  SPOT peptide array binding signal intensity: 18
CaFus1
  SPOT peptide array binding signal intensity: 190
CaHof1
  SPOT peptide array binding signal intensity: 1.5
CaHse1
  SPOT peptide array binding signal intensity: 6.25
CaLsb1
  SPOT peptide array binding signal intensity: 6.5
CaLsb4
  SPOT peptide array binding signal intensity: 29.5
CaMyo5
  SPOT peptide array binding signal intensity: 26
CaNbp2
  SPOT peptide array binding signal intensity: 44.5
CaRvs167
  SPOT peptide array binding signal intensity: 12.2
CaRvs167-3
  SPOT peptide array binding signal intensity: 3.5
CaSho1
  SPOT peptide array binding signal intensity: 32
CaSla1-D1-D2
  SPOT peptide array binding signal intensity: ≤ 0
CaSla1-D3
  SPOT peptide array binding signal intensity: 0.25
ScAbp1
  SPOT peptide array binding signal intensity: 1
ScBbc1
  SPOT peptide array binding signal intensity: ≤ 0
ScBem1-D1
  SPOT peptide array binding signal intensity: 11.5
ScBzz1-D1
  SPOT peptide array binding signal intensity: 28
ScBzz1-D2
  SPOT peptide array binding signal intensity: 58
ScCyk3
  SPOT peptide array binding signal intensity: 10
ScFus1
  SPOT peptide array binding signal intensity: 28.5
ScHof1
  SPOT peptide array binding signal intensity: 0.5
ScHse1
  SPOT peptide array binding signal intensity: 140
ScLsb1
  SPOT peptide array binding signal intensity: 3.5
ScLsb2
  SPOT peptide array binding signal intensity: ≤ 0
ScLsb3
  SPOT peptide array binding signal intensity: 5
ScLsb4
  SPOT peptide array binding signal intensity: ≤ 0
ScMyo3
  SPOT peptide array binding signal intensity: 16
ScMyo5
  SPOT peptide array binding signal intensity: 9
ScNbp2
  SPOT peptide array binding signal intensity: 1.5
ScPex13
  SPOT peptide array binding signal intensity: 1
ScRvs167
  SPOT peptide array binding signal intensity: 20.8
ScSho1
  SPOT peptide array binding signal intensity: ≤ 0
ScSla1-D1-D2
  SPOT peptide array binding signal intensity: ≤ 0
ScSla1-D3
  SPOT peptide array binding signal intensity: 9
SpAbp1-D1
  SPOT peptide array binding signal intensity: 6
SpBbc1
  SPOT peptide array binding signal intensity: 2.75
SpBzz1-D1
  SPOT peptide array binding signal intensity: 458
SpBzz1-D2
  SPOT peptide array binding signal intensity: ≤ 0
SpCyk3
  SPOT peptide array binding signal intensity: 7
SpHof1
  SPOT peptide array binding signal intensity: 29.5
SpHof1-2
  SPOT peptide array binding signal intensity: 22.5
SpHof1-3
  SPOT peptide array binding signal intensity: 23
SpHse1
  SPOT peptide array binding signal intensity: 66.2
SpLsb1
  SPOT peptide array binding signal intensity: ≤ 0
SpLsb4
  SPOT peptide array binding signal intensity: 31
SpMyo1
  SPOT peptide array binding signal intensity: 16
SpNbp2
  SPOT peptide array binding signal intensity: 2
SpPex13
  SPOT peptide array binding signal intensity: 19
SpRvs167
  SPOT peptide array binding signal intensity: 16
SpSla1-D1-D2
  SPOT peptide array binding signal intensity: 3
SpSla1-D3
  SPOT peptide array binding signal intensity: 6
